FMDV antiviral: foot and mouth disease virus antiviral activity; FMDV antiviral cell-based qHTS; Potency, µM (doses to about 57.9 µM), for the others: at the top dose activity change, negative = inhibition, usual class: inhibitors; 1.2% of 410,000 active; calls by dose curve; tested in HEK293T cells; also: read-out not given here; potency is read from the fitted curve at half-maximal effect; nearly all actives have a fitted effect of over 45% in size
MARV entry inh: blocks Marburg virus binding to or entry into cells; Marburg virus pseudotyped entry inhibition, cell reporter; Potency, µM (highest dose often 37.8 µM), for the others: at the top dose activity change, negative = inhibition, hits mostly inhibitors; 1.8% of 300,000 active; AID 540276; calls by dose curve; tested in HEK293 cells; also: potency is read from the fitted curve at half-maximal effect
HCV inhibitor: blocks hepatitis C virus; Huh7.5.1 HCVcc-Cre infection, luciferase reporter, 44 h; Potency, µM (series often up to 41.8 µM), inactives show at the top dose activity change, negative = inhibition, actives largely listed as inhibitors; 3.4% of 340,000 active; active = well fitted inhibition curve with a large enough effect; inconclusive = small, poorly fitted or top-dose-only effect, or another doubt; inactive = no such curve, though single readings can be large or run the other way; also: potency is read from the fitted curve at half-maximal effect
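Infectious HCV cell culture screen: compound-treated cells (1,000/well, pre-plated 4 h) are infected with HCVcc-Cre at roughly 0.5 moi and grown 44 h. Infection is quantified by luciferase signal after 15 min substrate incubation at room temperature.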
HCMV antiviral: inhibitors of human cytomegalovirus; activity change, negative = inhibition, % at 57.5 µM; 4.5% of 410,000 active; AID 1259415; HFF cells, HCMV-luciferase reporter, 72 h; hits give low values; in the data active = activity change below about -60%; inconclusive = no clear call, values can overlap the other calls; inactive = above about -39%
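Two-dose cell screen: HFF monolayers treated with compounds and infected with luciferase-expressing HCMV at 1 PFU/cell, 72 h at 37C, then lysed for luciferase measurement.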
LASV entry inh: Lassa virus entry inhibition. AID 540256. Potency, µM (highest dose often 37.9 µM), inactives show at the top dose activity change, negative = inhibition, usual class: inhibitors. Lassa virus pseudotype entry inhibition, cell reporter. 1.2% of 300,000 active; calls by dose curve; tested in HEK293 cells; also: potency is read from the fitted curve at half-maximal effect; nearly all actives have a fitted effect of over 50% in size
An asterisk follows results filed as active; u = inconclusive; x = no result given; ! = a repeat was not active; [ ] = another dose, or the depositor's remark. Rows were chosen to be rich in hits. Some 7.9% of all compounds tested hit in one or more screens of this group. % is scaled to controls: 0 for no effect and ±100 for the full control effect.

SMILES | FMDV antiviral | MARV entry inh | HCV inhibitor | HCMV antiviral | LASV entry inh
Cc1cc(C)cc(NC(=O)Nc2ccc3nc(N4CCN(C)CC4)cc(C)c3c2)c1 | -23% | x | x | -7 | 4%[46.1 µM]
CC(C)N(C(=O)[C@H]1CC(CC(=O)NCC23CC4CC(CC(C4)C2)C3)C(=O)N2CCc3c([nH]c4ccccc34)[C@]12C)C(C)C (stereo partly drawn) | 0% | x | 3.2µM* | -74* | x
Cc1ccc[n+](CC(=O)c2ccc(-c3ccccc3)cc2)c1 | -20% | -12% | -16% | -68* | -7%
COc1ccc(Cn2nnnc2C(c2ccccc2Cl)N2CCN(C)CC2)cc1 (stereo not drawn) | -20% | 0% | -10% | -63* | 7%
CCN(CC)S(=O)(=O)c1ccc(-c2nnco2)cc1 | -4% | 0% | 8% | 24 | -2%
CC(=O)c1ccc(CCCC(=O)O)cc1 | 8% | 10% | 2% | -2 | 7%
Cc1ccc2cc(C(c3nnnn3Cc3ccccc3)N3CCc4ccccc43)c(=O)[nH]c2c1 (stereo not drawn) | 23% | u | u | -7 | u
Cc1ccc(C(=O)Nc2sc3c(c2C(=O)O)CCCC3)o1 | 22% | x | u | -62* | x
CCOC(=O)c1c(C)[nH]c(C(=O)COC(=O)c2cc(C)oc2C)c1C | -16% | x | u | -14 | x
CCOC(=O)c1c(C)[nH]c(C(C)=O)c1C | -1% | 12% | 6% | 39 | -9%
Cc1cc(C(=O)NCCN2Cc3ccccc3OC(c3ccccc3F)C2)no1 (stereo not drawn) | -6% | x | x | x | x
Cn1nc(C(F)(F)F)c(-c2ccc(Br)cc2)c1NC(=O)Nc1ccc(F)cc1F | -25% | u | u | -92* | u
CC(C)NC[C@@H](O)COc1cccc2ccccc12 | -11% | 18µM* | -14% | u | x
COc1ccc2c(c1)OC(C)CN(CCC(=O)NCC1OCCc3ccccc31)C2 (stereo not drawn) | -5% | x | x | x | x
O=C(Nc1ccncc1)Nc1ccc(Cl)cc1 | 7% | 3%[46.1 µM] | 8% | -72* | 5%[46.1 µM]
Cc1cccc(C)c1-n1nnnc1C(c1ccnc2ccccc12)N(C)Cc1ccc(Cl)c(Cl)c1 (stereo not drawn) | u | x | x | -24 | x
O=C(CNCCc1ccc(F)cc1)Nc1cc(F)ccc1F | -23% | x | 8% | -6 | x
Cc1cc2nc(-c3ccc(SCc4ccc(C(=O)O)cc4)nc3)[nH]c2cc1C | 50% | 5.6µM* | u | 67 | u
CCOc1ccccc1-c1cc(C(=O)N/N=C/c2ccc(O)c(OC)c2)c2ccccc2n1 | u | u | -4% | -33 | 7.1µM*
Cn1nc(C(=O)Nc2ccccc2N2CCCC2)c2ccccc2c1=O | u | x | 11µM* | -40 | x
O=C(CC(=O)Nc1cccc(F)c1)Nc1cccc(F)c1 | 67% | 2% | 4% | 52 | 0%
COc1ccc(C2CC(=O)c3cnn(-c4nc(C)cc(C)n4)c3C2)cc1OC (stereo not drawn) | -20% | -9% | 22% | 0 | 4%
CCOc1ccc(N(CC)S(=O)(=O)c2cc(Br)cc3c2N(C(C)=O)C(C)C3)cc1 (stereo not drawn) | 11µM* | u | x | -63* | u
COc1ccc(Cl)cc1NC(=O)CSc1cn(CC(=O)N2CCCCC2)c2ccccc12 | u | x | x | -72* | -22%[46.1 µM]
CC(=O)C1=C(c2ccc(Br)cc2)C(=O)c2ccccc2C1=O | 3.2µM* | 5.2µM* | u | u | 2.5µM*
SMILES | FMDV antiviral | MARV entry inh | HCV inhibitor | HCMV antiviral | LASV entry inh
Cc1ccc2nc(/N=C(\N)NC(=O)NC3CCCCC3)nc(C)c2c1 | u | 5.6µM* | 11µM* | -65* | u
c1csc(-c2nc3ccccn3c2NC2CCCCC2)c1 | u | u | -15% | -30 | u
O=C(Nc1cccc(-c2cccc(F)c2)c1)C1CCN(Cc2ccc(CO)o2)CC1 | 5% | x | u | -36 | x
CC(C)(C)OC(=O)NCc1ccc(CNC(=O)c2nc[nH]c2C(=O)N2CCN(C(=O)OC(C)(C)C)CC2)cc1 | 20µM* | x | u | -28 | x
COc1cc(OC)c(-c2c3cc(O)c(=O)cc-3oc3cc(O)c(O)cc23)cc1OC | u | 4.6µM*! | 26% | u | -27%
COC(=O)[C@@]12C[C@@H](CC(=O)NCc3cccc(C(F)(F)F)c3)C(=O)N(Cc3ccc4c(c3)OCO4)C1=CCC(C)(C)C2 | -27% | x | x | -30 | x
CC1=NN(c2ccccc2)C(=O)/C1=C\c1cc(C)n(-c2cccnc2)c1C | 9% | 7% | -24% | -73* | u
COc1ccc(C(=O)NCC(=O)N=Nc2c(O)n(C)c3ccccc23)cc1OC | -9% | x | -20% | -61* | x
Cc1nc2ccccc2n1CC(O)COCC1CC=CCC1 (stereo not drawn) | u | -24% | 11µM* | -81* | -3%
Cc1cccc(CSC(Nc2ccc(F)cc2)=C(C#N)C#N)c1 | u | 2.9µM* | 11µM* | -102* | u
COc1ccc(C2=NC3(CCCCCC3)N(CC(=O)Nc3cccc(Cl)c3)C2=O)cc1 | u | -26%[46.1 µM] | x | -91* | u
COc1ccc(/C=c2\s/c(=C/C(=O)c3ccc(C)cc3)[nH]c2=O)cc1OC | 2% | 2% | u | -33 | u
COc1ccc(Nc2nccc3[nH]c(-c4cccc(OC(F)(F)F)c4)nc23)cc1OC | x | x | x | -9 | x
COc1ccc(Br)cc1S(=O)(=O)N1CCN=C1c1ccccc1 | 23% | 24% | -18% | 29 | 12%
COc1cccc(/C=C/C(=O)c2c(O)cc(C)oc2=O)c1O | 20µM* | u | 8% | -97* | -11%
O=C1NC2(CCCCC2)N=C1c1ccc(F)cc1 | -15% | -16% | x | -74* | -18%[14.3 µM]
Cc1nc(N2CCN(C)CC2)c2c3c(sc2n1)CCCC3 | -19% | x | -16% | -22 | x
COc1ccccc1NC(=O)CN1C(=O)C2(SCC(=O)N2c2ccc(C)c(C)c2)c2ccccc21 (stereo not drawn) | u | x | x | -72* | u
O=S(=O)(c1cccc(-c2csc(-c3cccnc3)n2)c1)N1CCOCC1 | -9% | -11%[46.1 µM] | u | u | -23%
CN(CC(=O)Nc1ccc(F)cc1)C(=O)Cn1cnc2ccc([N+](=O)[O-])cc2c1=O | -24% | -18% | -17% | -35 | 4%
C=CCN1C(=O)C(Cc2ccccc2)S/C1=N/N=C/c1cccs1 (stereo not drawn) | -8% | 0% | u | 33 | u
CN(C)S(=O)(=O)c1cccc(-c2nnc(-c3ccccc3)o2)c1 | 15% | u | -1% | -105* | 7%
Cc1ccc(C(C)(C)C)c(OCCOCCN2CCCC2)c1 | 7% | 12µM* | u | -10 | u
COc1ccc2c(c1)CCc1cnc(-n3ncc(C(=O)NCc4cc(C)no4)c3C3CC3)nc1-2 | 14% | x | x | x | x
Cc1ccoc1C(=O)Nc1ccc2ccccc2c1 | u | u | u | 43 | 10µM*
Cc1ccccc1NC(=O)c1sc2nc(-c3ccncc3)ccc2c1N | 0% | u | x | u | -8%[46.1 µM]
CC[C@H](C)N(C)C(=O)c1cc2ccccc2c(-c2ccccc2Cl)n1 | -1% | u | x | x | x

Screening data deposited in PubChem BioAssay by National Center for Advancing Translational Sciences (NCATS).
